# Source: PubChem BioAssay
# GCN5L2 inh – GCN5L2 (KAT2A) acetyltransferase inhibition; GCN5L2 HAT assay, ThioGlo1 CoA-SH fluorescence; Potency, µM (highest dose often 58.9 µM), actives largely listed as inhibitors; 390,000 tested, 0.21% active; AID 504327
#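 GCN5L2 (20nM final) in 50mM HEPES, 0.1mM EDTA pH 7.5, 0.01% Tween-20 was preincubated 15 min at room temperature with compound, then given ThioGlo1 (50uM), H3(1-25) peptide (75uM) and acetyl-CoA (70uM); CoA-thiol fluorescence (Ex340/Em540) was read at 0 and 20 min.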
# GLS inhibitor – inhibitors of human glutaminase (GLS); GLS enzymatic activity, qHTS titration; Potency, µM (series often up to 45.5 µM), most hits filed as inhibitors; 410,000 tested, 0.21% active; AID 624170
#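 Human kidney-isoform GLS in 45 mM KH2PO4 pH 8.2, 0.02% Tween-20, with compound, started with 1mM L-Glutamine (added stock). Glutamate oxidase/HRP/Amplex red coupled fluorescence read at start and after 30 min at RT.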
# VDR inhibitor – inhibitors of human vitamin D receptor | P11473 | VDR-SRC2-3 peptide fluorescence polarization, 2 h | Potency, µM, hits mostly inhibitors | 400,000 tested, 0.93% active | AID 504847
# Target sequence (P11473 whole entry, looked up): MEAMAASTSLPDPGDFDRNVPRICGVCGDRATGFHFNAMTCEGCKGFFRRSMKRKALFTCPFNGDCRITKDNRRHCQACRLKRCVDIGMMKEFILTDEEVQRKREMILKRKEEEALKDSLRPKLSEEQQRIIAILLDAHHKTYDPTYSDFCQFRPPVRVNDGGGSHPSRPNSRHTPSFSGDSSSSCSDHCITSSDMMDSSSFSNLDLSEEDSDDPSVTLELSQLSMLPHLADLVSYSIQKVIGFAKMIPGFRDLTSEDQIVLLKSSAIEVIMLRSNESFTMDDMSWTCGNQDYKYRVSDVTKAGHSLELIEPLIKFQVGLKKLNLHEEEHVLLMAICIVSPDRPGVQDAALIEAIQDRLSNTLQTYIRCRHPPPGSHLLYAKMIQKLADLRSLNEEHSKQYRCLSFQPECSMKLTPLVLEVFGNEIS
#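 VDR–SRC2-3 interaction, FP format. Cmpds 23 nl via pintool, brief spin, 2 h ambient incubation.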
# PI4K2A inh – blocks human PI4K2A kinase activity; purified PI4K2A, ADP-Glo luminescence, 1 h; active compounds read low; 420,000 tested, 0.13% active; AID 1346378; activity change, negative = inhibition, % at 76.9 µM; Q9BTU6; in the data active means activity change below about -50%; inconclusive means mostly about -30% to -49%
#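 ADP-Glo luminescence measured ADP generated by PI4K2A enzyme (4 ug/mL before mixing) with 1.2 mM PI substrate (pre-mix) and 300 microM ATP (pre-mix). Tris pH7.5 buffer with MgCl2, Triton X-100; 1 h reaction at ambient temperature.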
# PLK1 PBD inh – blocks phosphopeptide binding to human PLK1 polo-box domain. P53350. Plk1 PBD binding of FITC phosphopeptide, fluorescence polarization. Potency, µM, most hits filed as inhibitors. 360,000 tested, 2.8% active; further: series mostly up to about 57 µM; nearly all actives have a fitted effect of over 65% in size
# Hits are given with their value; n = inactive; u = inconclusive; x = no result shown; ! = not active in a repeat; [ ] = remark or other dose. In the library only some 3.1% were active in any assay of this set; here they are far more common. Unless noted, the call rests on the fitted dose curve; in most records, active means well fitted curve in the direction sought with a large enough effect; inconclusive means small, poorly fitted or top-dose-only effect, or another doubt; inactive means no such curve, though single readings can be large; an effect the other way counts as inactive or inconclusive.
SMILES,GCN5L2 inh,GLS inhibitor,VDR inhibitor,PI4K2A inh,PLK1 PBD inh
O=C(Sc1nnc(-c2ccccc2)o1)N1c2ccccc2Sc2ccccc21,n,n,n,n,67µM
O=C(O)/C=C/c1ccc([N+](=O)[O-])o1,n,11.2µM,n,n,u
CCOC(=O)Cc1ccc(NC(=O)c2ccc(C(C)(C)C)cc2)cc1,n,u,n,n,5.32µM
CCOc1ccc(Br)cc1S(=O)(=O)Nc1cccc(S(=O)(=O)Nc2ccccc2C(=O)O)c1,n,n,n,n,u
COc1cc(Cl)cc(C(c2c(C(=O)O)[nH]c3ccccc23)c2c(C(=O)O)[nH]c3ccccc23)c1O,n,n,u,n,24µM
Cc1ccc(-c2cc(-c3nnc(SCC(=O)Nc4ccccc4-c4ccccc4)n3N)[nH]n2)cc1,x,x,x,n,x
CC1=C(C(=O)Nc2ccccc2)C(c2ccncc2)n2nc(SCc3ccccc3)nc2N1 (centres undefined),n,n,n,n,x
CCC[C@H]1[C@@H](NCc2cccs2)CC[C@@]23CCCN2C(=O)CCC[C@@H]13,x,x,x,n,x
C=CCSc1ncc(C(=O)OCC)c(N)n1,n,n,n,n,n
C=CCC(C)(NCc1ccccc1)c1ccccc1 (centres undefined),n,n,u,n,21µM
COCC(=O)Oc1c(Sc2ccccc2[N+](=O)[O-])c(C)nn1C(C)(C)C,n,u,n,n,12µM
CC(C)Cc1nnc(NS(=O)(=O)c2ccccc2)s1,x,n,x,n,u
CN(C)/C=N/c1nc2nccc(-c3cccc(Cl)c3)n2n1,n,n,n,n,27µM
CC(Oc1cccc(Cl)c1)c1ccnc2nc(/N=C/N(C)C)nn12 (centres undefined),n,n,n,n,n
Cc1ccc(Nc2n[nH]c(=S)s2)cc1F,x,n,u,n,u
CC(C)c1ccc(/C=N/NC(=O)C2CCCC2)cc1,n,n,n,n,n
Oc1c(Cl)cccc1C=Nc1cc(C(F)(F)F)ccc1N1CCCC1,n,n,n,n,12µM
CCN1CCN(C(=S)c2ccc([N+](=O)[O-])cc2)CC1,n,n,71µM,n,12µM
CC1/C(=C\c2ccc(Cl)cc2)C(=O)C2CC1C2(C)C (centres undefined),n,n,n,n,n
COC(=O)[C@]12C[C@H](CC(=O)N3CCN(C(=O)C4CC4)CC3)C(=O)N(Cc3ccccc3)C1=C[C@H](COCc1ccccc1)O[C@@H]2C,x,x,x,n,x
C/C(CC(C)C)=N\NS(=O)(=O)c1ccc(C)c([N+](=O)[O-])c1,n,n,n,n,29.9µM
CC1=C(/C=C/C(=O)O)C(C)(C)CCC1,n,n,n,n,n
COc1ccc(OC)c(NC(=O)C(CC(=O)O)NCc2ccco2)c1 (centres undefined),3.2µM,n,n,n,n
CC(C)c1ccc(S(=O)(=O)/N=C2/C=CC(=O)c3ccccc32)cc1,n,x,x,x,x
Cc1cn(C)c(CC(=O)NCc2cccc(Cl)c2)c1C(=O)O,n,n,n,n,x
SMILES,GCN5L2 inh,GLS inhibitor,VDR inhibitor,PI4K2A inh,PLK1 PBD inh
Cc1ccc(S(=O)(=O)N2CCC[C@H]2C(=O)OCC(=O)c2ccc3c(c2)NC(=O)CO3)cc1,n,n,u,n,26.7µM
COc1ccc(NC(=O)N2CCN(C(=O)Nc3ccc(OC)cc3)CC2)cc1,n,n,n,n,n
COc1ccc(-n2c(SCC(=O)NCCCSC)nnc2-c2ccncc2)cc1,x,x,x,n,x
CCSc1nnc(NC(=O)C(C)(C(F)(F)F)C(F)(F)F)s1,n,n,n,n,n
O=C(c1cc2ccccc2oc1=O)N(Cc1cccs1)Cc1cccs1,n,n,u,n,15µM
NC(=O)N1c2ccccc2CC(=O)c2ccccc21,n,n,50µM!,n,n
Cc1ccc(C)c(S(=O)(=O)ON2C(=O)c3ccccc3C2=O)c1,n,n,20µM,n,2.7µM
COc1ccc(S[C@]2(C(=O)N3CCOCC3)CC(=O)N(c3ccc(Cl)cc3)[C@@H]2c2ccc(OC)cc2)cc1,x,x,x,n,x
CN(C)c1ccc(C(=O)c2ccc(O)cc2O)cc1,n,n,n,n,n
CC1=NN(c2ccc(C(=O)O)cc2)C(=O)/C1=C/c1ccc(-c2ccccc2F)o1,n,x,x,x,x
Cc1ccc(C(=O)Oc2ccc(/C=C3\C(=N)N4N=C(N5CCOCC5)SC4=NC3=O)cc2)cc1,u,n,n,n,27µM
CC(C)N(Cc1nc(COc2ccccc2)no1)Cc1nccn1C,n,n,n,n,n
Cn1nnnc1SCC(=O)NCc1cc([N+](=O)[O-])ccc1O,n,n,n,n,n
O=C(NCc1ccc(Cl)cc1)c1ccc2nc[nH]c2c1,n,n,u,n,29.9µM
NC(=S)N/N=C/c1ccc(-c2ccc([N+](=O)[O-])cc2)o1,n,n,u,n,23.8µM
Cn1cnc([N+](=O)[O-])c1S(=O)(=O)Oc1ccccc1,x,n,25.1µM,n,u
COC(=O)CC/C(O)=C1\C(=O)CC(C)(C)CC1=NCCc1nc2ccccc2[nH]1,n,n,n,n,21µM
CC(=O)c1cccc(OCC(=O)N(C)CC(=O)Nc2ccc(F)cc2)c1,n,n,n,n,30µM
COc1ccc2c(c1OC)C(=O)N1N=C(c3ccc(F)cc3)CC21 (centres undefined),n,n,u,n,11.9µM
COc1ccc(S(=O)(=O)Nc2ccc(-c3cn4c(C)csc4n3)cc2)cc1,n,n,n,n,x
COc1cc(O)c(C(CC(=O)N2CCC(C)CC2)c2ccc3c(c2)OCO3)c(OC)c1 (centres undefined),x,x,x,n,x
CCCN(CCC)Cc1cc2ccccc2c2c1COC2,n,n,n,n,n
COc1cc(NC(=O)C2CCN(S(=O)(=O)c3ccc(N4CCCC4=O)cc3)CC2)cc(OC)c1,n,n,n,n,29.9µM
CCC(=O)Nc1cc(=O)[nH]c2nc(-c3ccc(Cl)cc3)nn12,n,u,u,n,21µM
CCOc1cc(/C=C2\C(=O)N(c3ccc(C(N)=O)cc3)N=C2C)ccc1OC(=O)c1cccs1,n,u,50µM,u,u
SMILES,GCN5L2 inh,GLS inhibitor,VDR inhibitor,PI4K2A inh,PLK1 PBD inh
C#CCNC(=O)C[C@H]1C[C@@]2(C(=O)OC)C(=C[C@H](C(C)C)O[C@@H]2C2CC2)N(CCC2=CCCCC2)C1=O,x,x,x,n,x
CCOC(=O)c1c(/N=C/N(C)C)sc(/C=N/Nc2ccccc2)c1-c1ccccc1,u,n,n,n,24µM
CC(=O)c1cccc(NC(=O)Cn2c(=O)c(CNc3ccc(C)cc3)cc3cc4c(cc32)OCCO4)c1,n,10µM,n,n,x
COc1ccc(S(=O)(=O)Nc2ccc(-c3ccc4nncn4n3)cc2)c(OC)c1,n,n,u,n,19µM
Nc1ccccc1SCC(=O)Nc1ccc(N2CCOCC2)cc1,n,n,u,n,n
CCCS(=O)(=O)N1CCN(C(=O)CCC2CCCC2)CC1,n,n,n,n,n
CCOC(=O)[C@@]12CN(C(=O)OC(C)(C)C)CC=C1N(Cc1ccc(OC)cc1)C(=O)[C@H]2CC(=O)NCCc1ccccc1OC,x,x,x,n,x
Cc1ccc(-c2cc(C(=O)NCCCn3ccnc3)c3cc(Br)ccc3n2)o1,n,n,n,n,24µM
CC(=O)c1cccc(NC(=O)COc2ccccc2)c1,n,x,n,n,n
O=C(Nc1ccccc1)OCCN1C(=O)CCC12CCC(c1ccccc1)CC2 (centres undefined),x,x,x,n,x
COCC(=O)Nc1nnc(Cc2ccc(OC)c(OC)c2)s1,n,n,n,n,n
Nc1ncnc2c1nc(N1CCCCC1)n2[C@@H]1O[C@@H]2COP(=O)(O)O[C@H]2[C@H]1O,n,x,n,x,x
